Measurements reported in paper PMC5540273 (PLoS ONE, 2017).

Columns and labels:
Conditions in all cases: concentration: 1 μM, replicates: in singlicate; n = 1
MST2 = system: T1, MST2
T1 construct: gene STK3

MST3 = system: T2, MST3
T2 construct: gene STK24

MST4 = system: MST4
MTOR = system: MTOR
MUSK = system: MUSK
MYLK2 = system: MYLK2
MYLK4 = system: MYLK4
MYLK = system: MYLK
MYO3A = system: MYO3A
MYO3B = system: MYO3B
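Note: KINOMEscan kinase panel screen.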

Compound	%Inh (MST2) [%]	%Inh (MST3) [%]	%Inh (MST4) [%]	%Inh (MTOR) [%]	%Inh (MUSK) [%]	%Inh (MYLK2) [%]	%Inh (MYLK4) [%]	%Inh (MYLK) [%]	%Inh (MYO3A) [%]	%Inh (MYO3B) [%]
Cc1ccc(NC(=O)Nc2cc(C(C)(C)C)nn2-c2ccccc2)cc1 [GSK1014915]	23	5	13	30	17	9	4	11	0	0
COc1ccccc1CNC(=O)c1cc(C(=O)c2ccccc2C)c[nH]1 [GSK364507]	0	0	0	13	7	6	3	19	6	2
O=C1NC(=O)C(N2CCc3ccccc32)=C1c1ccccc1Cl [SB-373598]	0	0	8	15	2	22	0	8	14	9
Cc1cccc(-c2nc(-c3ccc(S(C)(=O)=O)cc3)sc2-c2ccnc(NCCc3ccccc3)c2)c1	4	0	32	0	0	14	12	0	10	0
O=C(Nc1n[nH]c2cc(-c3cccc(F)c3F)ccc12)C1CC1 [SB-733894]	31	0	8	0	0	90.2	0	8	2	0
Cc1csc(-c2nc(Nc3ccncc3)c3ccccc3n2)n1 [GW869640]	0	11	40	74	11	5	0	26	2	36
O=c1cc(N2CCOCC2)nc2n(Cc3cccc(Cl)c3Cl)ccn12 [GSK2286295]	0	0	0	17	8	2	0	25	0	8
CC(C)(C)c1ccc(C(=O)Nc2cn3cc(-c4cccnc4)ccc3n2)cc1	42	38	0	11	17	53	11	28	8	22
COc1ccccc1-c1ccc2c(NC(=O)C3CC3)n[nH]c2n1 [SB-711239]	0	0	0	30	0	23	0	12	0	0
Cc1cc(-c2ccc3c(c2)CC[C@@H](N[C@@H](C)c2ccccc2)C3)cnc1N.Cl [GW412617]	15	0	0	14	28	21	8	10	0	0
COc1cc2ncn(-c3cc(OCC4CCCO4)c(C(N)=O)s3)c2cc1OC (centres unmarked) [GSK204607]	1	6	0	11	1	0	81	19	15	0
COC(=O)c1c(-c2ccccc2)c2cc(OC)ccc2c(=O)n1Cc1ccccc1	26	20	0	0	11	0	8	0	9	0
CC(=O)Nc1nc2cnc(Nc3cc(NC(=O)c4cccc(CCC#N)c4)ccc3C)nc2s1	27	3	0	0	0	0	6	27	13	0
Cc1ccc(NC(=O)Nc2cccc(Cl)c2)cc1-c1ccc(C(=O)Nc2ccncc2)cc1 [GSK1398468]	0	0	0	9	5	9	13	8	100	0
O=C(Nc1n[nH]c2nc(-c3nccs3)c(Br)cc12)C1CC1 [SB-742251]	0	0	0	16	0	93.4	23	7	0	0
Cn1ccc2ncnc(Oc3ccc(NC(=O)Nc4ccccc4)cc3)c21	0	0	0	16	14	2	0	3	5	28
COc1ccc(CNC(=O)NC2CCN(c3ccnc(Nc4cc(OC)c(OC)c(OC)c4)n3)C2)cc1 (centres unmarked) [GSK1379748]	1	0	0	14	2	4	2	10	36	0
